Active and inactive are the calls of the source. How the source made its calls: active means hit-call score of the fitted dose curve at least 0.9, where 1 is the maximum; inactive means score below 0.9.

What all share (details): mRNA level, 48 h; actives raise or lower the signal
Read-out in assay [1]: Apoptosis regulator Bcl-2 (Homo sapiens) (UniProt P10415)
The assay can be described thus: LTEA_HepaRG_BCL2: Life Technologies and Expression Analysis (LTEA) Assay for Bcl-2 gene using HepaRG (AID 2283475).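 Further: BCL2 transcript by TaqMan qRT-PCR normalised to ACTB GAPDH and POLR2A.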 The procedure, abridged:
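Each chemical was tested in duplicate on HepaRG cultures held in serum-free induction medium for 48 h, highest concentration 100 uM with half-log dilutions. Transcript levels came from multiplexed qRT-PCR, normalised to housekeeping genes; activity was scored in either direction relative to DMSO.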

Read-out in assay [2]: Bcl-2 (BID) gene, BID (gene 637)
The assay can be described thus: LTEA_HepaRG_BID: Life Technologies and Expression Analysis (LTEA) Assay for Bcl-2 (BID) gene using HepaRG (AID 2283476). The procedure, abridged:
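Assay used HepaRG hepatic cells treated 48 h in serum-free medium with half-log dilutions from 100 uM. Endpoint: BID mRNA, qRT-PCR, normalized to ACTB/GAPDH/POLR2A.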

Read-out in a further assay: Caspase-3 (Homo sapiens) (UniProt P42574)
The assay can be described thus: LTEA_HepaRG_CASP3: Life Technologies and Expression Analysis (LTEA) Assay for cysteine-aspartic acid protease (CASP3) using HepaRG (AID 2283477). The essentials: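 Differentiated HepaRG cells, plated 48 h, were treated in duplicate in serum-free induction medium for 48 h with eight half-log concentrations up to 100 uM in 0.5% DMSO. CASP3 mRNA measured by qRT-PCR, normalized to ACTB, GAPDH, POLR2A.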

Read-out in assay [3]: Cytochrome P450 (CYP24A1), CYP24A1 (gene 1591)
The assay can be described thus: LTEA_HepaRG_CYP24A1: Life Technologies and Expression Analysis (LTEA) Assay for Cytochrome P450 (CYP24A1) using HepaRG (AID 2283478). The procedure, abridged: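 HepaRG cells plated 48 h, then exposed in duplicate in serum-free induction medium for 48 h to 8-point half-log series from 100 uM in 0.5% DMSO. CYP24A1 mRNA by Fluidigm qRT-PCR, normalized to ACTB, GAPDH, POLR2A; bidirectional fit versus DMSO.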

Read-out in assay [4]: Cytochrome P450 (CYP1A2), CYP1A2 (gene 1544)
The assay can be described thus: LTEA_HepaRG_CYP1A2: Life Technologies and Expression Analysis (LTEA) Assay for Cytochrome P450 (CYP1A2) using HepaRG (AID 2283479). The essentials: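 Differentiated human HepaRG cells in serum-free induction medium exposed 48 hours in duplicate to 8 half-log concentrations from 100 uM, 0.5% DMSO. CYP1A2 mRNA quantified by qRT-PCR, normalized to ACTB, GAPDH and POLR2A; bidirectional fitting versus DMSO.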

Read-out in assay [5]: cysteine-aspartic acid protease (CASP8), CASP8 (gene 841)
The assay can be described thus: LTEA_HepaRG_CASP8: Life Technologies and Expression Analysis (LTEA) Assay for cysteine-aspartic acid protease (CASP8) using HepaRG (AID 2283480). The essentials: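 Concentration-response in duplicate up to 100 uM (half-log steps, 0.5% DMSO) on differentiated HepaRG cultures for 48 h. Expression change of CASP8 mRNA is determined by TaqMan qRT-PCR with housekeeping-gene normalization.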

Read-out in assay [6]: Cytochrome P450 2C19 (Homo sapiens) (UniProt P33261)
The assay can be described thus: LTEA_HepaRG_CYP2C19: Life Technologies and Expression Analysis (LTEA) Assay for CYP2C19 using HepaRG (AID 2283482). The procedure, abridged:
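Differentiated HepaRG cells in serum-free induction medium exposed 48 h in duplicate, 8 concentrations from 100 uM by half-log steps in 0.5% DMSO. CYP2C19 mRNA measured by TaqMan qRT-PCR, normalized to ACTB, GAPDH, POLR2A. Bidirectional fit versus DMSO.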

Read-out in a further assay: CYP2C8 (gene 1558)
The assay can be described thus: LTEA_HepaRG_CYP2C8: Life Technologies and Expression Analysis (LTEA) Assay for CYP2C8 using HepaRG (AID 2283483). The procedure, abridged: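 This is a transcriptional endpoint in HepaRG cultures: 48 h exposure, highest concentration 100 uM. CYP2C8 mRNA is quantified by TaqMan qRT-PCR.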

Read-out in the next assay: CYP2C9 (gene 1559)
The assay can be described thus: LTEA_HepaRG_CYP2C9: Life Technologies and Expression Analysis (LTEA) Assay for CYP2C9 using HepaRG (AID 2283484). The procedure, abridged: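 Eight-point concentration-response (highest 100 uM, half-log dilutions) in HepaRG cells for 48 h; CYP2C9 expression by qRT-PCR normalized to ACTB, GAPDH, POLR2A. Bidirectional fit, DMSO baseline.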

Read-out in the next assay: CYP2E1 (gene 1571)
The assay can be described thus: LTEA_HepaRG_CYP2E1: Life Technologies and Expression Analysis (LTEA) Assay for CYP2E1 using HepaRG (AID 2283485). The procedure, abridged: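 Assay uses 48 h exposure of HepaRG hepatic cells, eight concentrations to 100 uM. Expression of CYP2E1 is quantified by TaqMan qRT-PCR with ACTB, GAPDH and POLR2A normalization; curves fitted in both directions relative to vehicle.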

Read-out in assay [7]: Cytochrome P450 3A4 (Homo sapiens) (UniProt P08684)
The assay can be described thus: LTEA_HepaRG_CYP3A4: Life Technologies and Expression Analysis (LTEA) Assay for CYP3A4 using HepaRG (AID 2283487). The procedure, abridged:
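In a human hepatic line (HepaRG), duplicate wells were treated 48 h with up to 100 uM chemical in half-log dilutions. Endpoint: CYP3A4 mRNA induction or loss relative to 0.5% DMSO vehicle, by qRT-PCR.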

Read-out in assay [8]: DNA damage-inducible transcript 3 (DDIT3), DDIT3 (gene 1649)
The assay can be described thus: LTEA_HepaRG_DDIT3: Life Technologies and Expression Analysis (LTEA) Assay for DNA damage-inducible transcript 3 (DDIT3) using HepaRG (AID 2283488). The procedure, abridged:
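Eight-point concentration-response (100 uM highest, half-log dilutions) in HepaRG, 48 h, duplicate wells. Endpoint: qRT-PCR mRNA, normalized (ACTB, GAPDH, POLR2A), bidirectional fitting with DMSO as baseline.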

Read-out in assay [9]: Pro-epidermal growth factor (Homo sapiens) (UniProt P01133)
The assay can be described thus: LTEA_HepaRG_EGF: Life Technologies and Expression Analysis (LTEA) Assay for Epidermal growth factor (EGF) using HepaRG (AID 2283489). The essentials: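 HepaRG cells (~100,000/well, 48 h pre-culture) exposed in duplicate for 48 h in serum-free induction medium to 8 half-log concentrations up to 100 uM in 0.5% DMSO. EGF mRNA by qRT-PCR, normalized to ACTB/GAPDH/POLR2A; bidirectional fit versus DMSO.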

Read-out in assay [10]: Early growth response protein 1 (EGR1) transcription factor, EGR1 (gene 1958)
The assay can be described thus: LTEA_HepaRG_EGR1: Life Technologies and Expression Analysis (LTEA) Assay for Early growth response protein 1 (EGR1) transcription factor using HepaRG (AID 2283490). The procedure, abridged: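 EGR1 expression change in human HepaRG after 48 h chemical exposure, assessed by housekeeping-normalized qRT-PCR; concentration-response up to 100 uM, fitted in both directions against DMSO controls.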

Read-out in assay [11]: Ezrin (EZR), EZR (gene 7430)
The assay can be described thus: LTEA_HepaRG_EZR: Life Technologies and Expression Analysis (LTEA) Assay for Ezrin (EZR) using HepaRG (AID 2283491). The procedure, abridged: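 Gain or loss of EZR mRNA is scored relative to 0.5% DMSO in human HepaRG cultures treated 48 h with test chemicals in duplicate, eight half-log concentrations from 100 uM.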

Read-out in another assay: CYP3A5 (gene 1577)
The assay can be described thus: LTEA_HepaRG_CYP3A5: Life Technologies and Expression Analysis (LTEA) Assay for CYP3A5 using HepaRG (AID 2283493). The procedure, abridged:
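Readout was CYP3A5 mRNA by qRT-PCR. HepaRG cultures were exposed for 48 h in serum-free induction medium to chemicals at up to 100 uM, and responses were fitted in both directions relative to DMSO vehicle.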

Read-out in assay [12]: Fatty Acid-Binding Protein 1 (FABP1), FABP1 (gene 2168)
The assay can be described thus: LTEA_HepaRG_FABP1: Life Technologies and Expression Analysis (LTEA) Assay for Fatty Acid-Binding Protein 1 (FABP1) using HepaRG (AID 2283494). The procedure, abridged: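 Values reflect bidirectional concentration-response fitting of FABP1 mRNA change against 0.5% DMSO controls. Human HepaRG cultures received eight half-log doses (top 100 uM) for 48 h; expression quantified by TaqMan qRT-PCR with housekeeping-gene normalization.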

Read-out in assay [13]: Cytochrome P450 4A22 (Homo sapiens) (UniProt Q5TCH4)
The assay can be described thus: LTEA_HepaRG_CYP4A22: Life Technologies and Expression Analysis (LTEA) Assay for Cytochrome P450 4A22 (CYP4A22) using HepaRG (AID 2283495). The procedure, abridged: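 Differentiated HepaRG cells in serum-free induction medium exposed 48 h in duplicate to eight half-log concentrations up to 100 uM in 0.5% DMSO. CYP4A22 mRNA quantified by TaqMan qRT-PCR, normalized to ACTB, GAPDH and POLR2A; bidirectional fit versus DMSO.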

Read-out in assay [14]: Cytochrome P450 7A1 (Homo sapiens) (UniProt P22680)
The assay can be described thus: LTEA_HepaRG_CYP7A1: Life Technologies and Expression Analysis (LTEA) Assay for Cytochrome P450 7A1 (CYP7A1) using HepaRG (AID 2283496). The procedure, abridged: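 Using 0.5% DMSO as vehicle and baseline, chemicals were tested in duplicate over an 8-point range from 100 uM on HepaRG cells for 48 h; qRT-PCR signals were normalised to ACTB, GAPDH and POLR2A.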

Read-out in assay [15]: Glutathione S-Transferase (GSTA2), GSTA2 (gene 2939)
The assay can be described thus: LTEA_HepaRG_GSTA2: Life Technologies and Expression Analysis (LTEA) Assay for Glutathione S-Transferase (GSTA2) using HepaRG (AID 2283497). The procedure, abridged:
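Oxidative-stress marker GSTA2 is quantified by TaqMan qRT-PCR in HepaRG cultures treated 48 h across an eight-point range to 100 uM. Expression is normalized to endogenous controls and compared with 0.5% DMSO vehicle.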

Chain of Apoptosis regulator Bcl-2 (Homo sapiens) (P10415 whole entry, looked up): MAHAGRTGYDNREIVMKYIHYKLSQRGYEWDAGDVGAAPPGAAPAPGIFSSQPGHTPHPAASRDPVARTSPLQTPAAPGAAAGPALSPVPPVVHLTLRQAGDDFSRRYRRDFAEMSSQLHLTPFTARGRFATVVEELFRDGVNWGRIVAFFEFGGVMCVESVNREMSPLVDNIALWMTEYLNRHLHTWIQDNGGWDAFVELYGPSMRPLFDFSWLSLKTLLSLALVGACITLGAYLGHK
Chain of Cytochrome P450 3A4 (Homo sapiens) (P08684 whole entry, looked up): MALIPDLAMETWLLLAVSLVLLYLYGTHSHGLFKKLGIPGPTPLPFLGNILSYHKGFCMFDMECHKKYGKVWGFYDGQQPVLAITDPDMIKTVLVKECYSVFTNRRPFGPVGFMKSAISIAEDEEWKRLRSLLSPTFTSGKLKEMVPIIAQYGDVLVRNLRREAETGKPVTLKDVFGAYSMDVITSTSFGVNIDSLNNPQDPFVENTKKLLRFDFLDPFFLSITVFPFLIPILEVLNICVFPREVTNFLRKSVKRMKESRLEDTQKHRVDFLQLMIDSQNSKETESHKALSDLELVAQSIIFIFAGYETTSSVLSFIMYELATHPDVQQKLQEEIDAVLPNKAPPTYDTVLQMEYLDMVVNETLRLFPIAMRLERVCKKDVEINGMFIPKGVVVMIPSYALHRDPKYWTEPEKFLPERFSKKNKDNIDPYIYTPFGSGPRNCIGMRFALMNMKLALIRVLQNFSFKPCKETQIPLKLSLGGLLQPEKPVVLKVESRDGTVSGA
Chain of Caspase-3 (Homo sapiens) (P42574 whole entry, looked up): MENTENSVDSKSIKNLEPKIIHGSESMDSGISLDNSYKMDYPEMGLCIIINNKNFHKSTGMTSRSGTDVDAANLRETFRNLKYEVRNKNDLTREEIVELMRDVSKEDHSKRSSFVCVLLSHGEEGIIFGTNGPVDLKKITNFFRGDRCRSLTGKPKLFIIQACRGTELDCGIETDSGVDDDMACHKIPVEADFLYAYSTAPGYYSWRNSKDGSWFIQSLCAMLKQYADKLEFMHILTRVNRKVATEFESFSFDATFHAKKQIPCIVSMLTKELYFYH
Chain of Cytochrome P450 2C19 (Homo sapiens) (P33261 whole entry, looked up): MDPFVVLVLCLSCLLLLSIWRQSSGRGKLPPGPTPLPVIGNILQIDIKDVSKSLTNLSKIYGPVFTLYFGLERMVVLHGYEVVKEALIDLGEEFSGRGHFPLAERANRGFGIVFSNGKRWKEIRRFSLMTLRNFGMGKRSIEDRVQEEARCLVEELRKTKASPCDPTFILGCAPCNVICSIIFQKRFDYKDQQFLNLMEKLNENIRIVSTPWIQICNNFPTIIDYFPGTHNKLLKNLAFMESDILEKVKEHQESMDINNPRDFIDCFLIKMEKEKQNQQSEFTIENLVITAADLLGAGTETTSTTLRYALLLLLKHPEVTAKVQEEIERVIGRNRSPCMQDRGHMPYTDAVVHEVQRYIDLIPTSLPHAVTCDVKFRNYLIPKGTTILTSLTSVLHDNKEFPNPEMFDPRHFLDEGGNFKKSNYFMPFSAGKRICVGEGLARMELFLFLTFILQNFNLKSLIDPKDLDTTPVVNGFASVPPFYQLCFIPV

In the case of `CCC(C)c1ccccc1O` (stereo not drawn), the call (in assay [1]; in assay [2]; with Caspase-3 (Homo sapiens); in assay [3]; in assay [4]; in assay [5]) was inactive. The result (in [6]; in the assay with CYP2C8 (gene 1558); with CYP2C9 (gene 1559); with CYP2E1 (gene 1571); in assay [7]; in assay [8]) was inactive. Further, the call (in assay [9]; in assay [10]; in assay [11]; with CYP3A5 (gene 1577); in assay [12]; in [13]) was inactive. Moreover, the outcome in assay [14] and in [15] was inactive.
With `CN(C)CCOC(c1ccccc1)c1ccccc1`, the result (in assay [1]; in [2]; with Caspase-3 (Homo sapiens); in [5]; in assay [8]; in [9]) was inactive. Besides, the compound was classed as inactive in assay [10], in assay [11], in assay [12] and in assay [15].
The AC50 is the concentration giving half of the maximal activity seen. For `Cc1[nH]nc2c1N=C(c1ccccc1Cl)c1cc([N+](=O)[O-])ccc1N2`, the half-maximal activity concentration (AC50) is 8.98 µM (active) in [1]; 4.02 µM (active) in assay [3]; 11.5 µM (active) in [4]; 4.24 µM (active) in assay [6]; 7.45 µM (active) with CYP2C8 (gene 1558); 5.12 µM (active) in the assay with CYP2C9 (gene 1559). In addition, the AC50 with CYP2E1 (gene 1571) is 10.1 µM (active); in [7] it was 77.6 µM (active); in assay [11] it was 1.38 µM (active); with CYP3A5 (gene 1577), 13.4 µM (active); in assay [12], 8.85 µM (active); in assay [13], 8.32 µM (active). For the same compound, the concentration at half-maximal activity (AC50) in assay [14] is 27 µM (active); in assay [15], 17.2 µM (active). Besides, the result (in the assay with Caspase-3 (Homo sapiens); in assay [5]; in assay [8]; in assay [9]; in assay [10]) was inactive.
As to `OCC(CO)(CBr)CBr`, the compound was classed as inactive (in [2]; with Caspase-3 (Homo sapiens); in assay [3]; in [4]; in [5]; in [6]). Also, the call (with CYP2C8 (gene 1558); with CYP2C9 (gene 1559); with CYP2E1 (gene 1571); in assay [7]; in assay [8]; in [9]) was inactive. Besides, the compound was called inactive (in assay [10]; in [11]; with CYP3A5 (gene 1577); in assay [12]; in assay [13]; in assay [14]). Further, the result in assay [15] was inactive.

These data come from PubChem BioAssay (EPA / NIEHS).
